PubChem BioAssay (NCI)
Compounds without any hit were thinned out: in the full panel of roughly 79,000, 15% have a hit. Values without a mark were called inactive. Activity calls are given as the source filed them. No stated cut-off is given here; in the data, active means growth inhibition above about 70%; inactive means the rest.

How the values were obtained:
[1] = NCI Yeast Anticancer Drug Screen. Data for the rad52 strain (AID 147);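 further: 0% = growth of vehicle-treated control cultures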; conditions: S. cerevisiae rad52 mutant growth inhibition, active compounds read high
Method in brief: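 DNA repair-defective yeast; compound exposure; growth scored against vehicle controls.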

[2] = NCI Yeast Anticancer Drug Screen. Data for the wt1 strain (AID 149);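 further: 0% = growth of vehicle-treated wt1 cultures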; conditions: S. cerevisiae wt1 strain (SPY 50644) growth inhibition, active compounds read high
Method in brief: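 The wt1 strain was treated with compounds, and growth was compared with vehicle-treated cultures to give inhibition.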

[3] = NCI Yeast Anticancer Drug Screen. Data for the rad50EPP+ strain (AID 151);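 further: 0% = growth of vehicle-treated control cultures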; conditions: S. cerevisiae rad50 mutant strain, active compounds read high
Method in brief: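 rad50EPP+ yeast treated with test compounds. Readout: growth vs vehicle control.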

[4] = NCI Yeast Anticancer Drug Screen. Data for the mgt1 strain (AID 153); conditions: S. cerevisiae mgt1 mutant growth inhibition, active compounds read high
Method in brief: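 Growth inhibition relative to vehicle controls was scored for the mgt1 yeast strain after compound exposure.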

[5] = NCI Yeast Anticancer Drug Screen. Data for the rad50 strain (AID 155);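 further: 0% = growth of vehicle-only cultures of the same strain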; conditions: S. cerevisiae rad50 strain growth inhibition, active compounds read high
Method in brief: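 Cells are treated with compound, grown, and their growth is then scored against vehicle-only cultures of the same repair-deficient yeast strain.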

[6] = NCI Yeast Anticancer Drug Screen. Data for the mec2-1 strain (AID 157); conditions: S. cerevisiae mec2-1 strain, active compounds read high
Method in brief: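 Growth inhibition is read against vehicle-treated controls after compound exposure of the mec2-1 yeast strain, which is defective in DNA damage repair or cell cycle control.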

[7] = NCI Yeast Anticancer Drug Screen. Data for the sgs1 mgt1 strain (AID 161);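 further: 0% = growth of cultures given vehicle only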; conditions: S. cerevisiae sgs1 mgt1 strain, active compounds read high
Method in brief: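 Percent growth inhibition was derived by comparing compound-exposed mutant yeast with vehicle-exposed cultures. The strain carries alterations in DNA damage repair.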

[8] = NCI Yeast Anticancer Drug Screen. Data for the CLN2oe strain (AID 163);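 further: 0% = growth of vehicle-only control cultures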; conditions: S. cerevisiae CLN2oe strain, active compounds read high
Method in brief: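 Compound-treated yeast; growth vs vehicle ctrl = % inhibition. Genetically altered strain (cell-cycle control).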

[9] = NCI Yeast Anticancer Drug Screen. Data for the cln2 rad14 strain (AID 165);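 further: 0% = growth equal to vehicle treated cultures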; conditions: S. cerevisiae cln2 rad14 strain, active compounds read high
Method in brief: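 Growth inhibition, relative to vehicle-treated controls, is the read-out. The test organism is a yeast strain with defined genetic alterations, cln2 rad14.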

[10] = NCI Yeast Anticancer Drug Screen. Data for the bub3 strain (AID 167); conditions: S. cerevisiae bub3 mutant strain, active compounds read high
Method in brief: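 Part of a panel of yeast mutants defective in DNA damage repair or cell cycle regulation. Each strain is grown with compound, and inhibition is calculated relative to solvent-treated cultures.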

[11] = NCI Yeast Anticancer Drug Screen. Data for the mlh1 strain (AID 171);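 further: 0% = growth of vehicle-treated control cultures of the same strain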; conditions: S. cerevisiae mlh1 strain growth inhibition, active compounds read high
Method in brief: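 Compounds are applied to a genetically altered yeast strain, and its growth is compared with that of vehicle-treated cultures to give percent inhibition.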

[12] = NCI Yeast Anticancer Drug Screen. Data for the sgs1 strain (AID 173);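 further: 0% = growth of vehicle-only control cultures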; conditions: S. cerevisiae sgs1 mutant, active compounds read high
Method in brief: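 Compounds applied to genetically altered yeast; growth compared with vehicle-treated cultures to give % inhibition.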

[13] = NCI Yeast Anticancer Drug Screen. Data for the mlh1 rad18 strain (AID 175); conditions: S. cerevisiae mlh1 rad18 strain growth inhibition, active compounds read high
Method in brief: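 Cells of a genetically altered yeast strain, deficient in DNA damage repair, were treated with compound. Their growth was then compared with that of vehicle-treated cultures to give inhibition.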

[14] = NCI Yeast Anticancer Drug Screen. Data for the rad18 strain (AID 177); conditions: S. cerevisiae rad18 mutant growth inhibition, active compounds read high
Method in brief: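 Compounds are applied to a repair-deficient yeast strain, and growth is compared with that of vehicle-treated cultures to give percent inhibition.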

[15] = NCI Yeast Anticancer Drug Screen. Data for the wt2 strain (AID 169);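 further: 0% = growth of vehicle-treated yeast cultures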; conditions: S. cerevisiae wt2 strain growth inhibition, active compounds read high
Method in brief: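 Compound exposure of yeast; growth compared with vehicle controls; inhibition reported.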

[16] = at 5.0 µM (retest, dose inferred, filed as 0.5)
[17] = at 50.0 µM (retest, dose inferred, filed as 5.0)

## CCCCc1cc(O)ccc1O
[1]; at 1.2 µM
  growth inhibition: 2%
[1]; at 3.7 µM
  growth inhibition: 13%
[1]; at 11.0 µM
  growth inhibition: 24%
[1]; at 33.0 µM
  growth inhibition: 27%
[1]; at 100.0 µM
  growth inhibition: 29%
[2]; at 1.2 µM
  growth inhibition: -2%
[2]; at 3.7 µM
  growth inhibition: -2%
[2]; at 11.0 µM
  growth inhibition: 0%
[2]; at 33.0 µM
  growth inhibition: 3%
[2]; at 100.0 µM
  growth inhibition: 1%
[3]; at 1.2 µM
  growth inhibition: 13%
[3]; at 3.7 µM
  growth inhibition: 34%
[3]; at 11.0 µM
  growth inhibition: 57%
[3]; at 33.0 µM
  growth inhibition: 77% (active)
[3]; at 100.0 µM
  growth inhibition: 88% (active)
[4]; at 1.2 µM
  growth inhibition: -4%
[4]; at 3.7 µM
  growth inhibition: -1%
[4]; at 11.0 µM
  growth inhibition: 1%
[4]; at 33.0 µM
  growth inhibition: 0%
[4]; at 100.0 µM
  growth inhibition: 10%
[5]; at 1.2 µM
  growth inhibition: 6%
[5]; at 3.7 µM
  growth inhibition: 12%
[5]; [16]
  growth inhibition: -81%
[5]; at 11.0 µM
  growth inhibition: 32%
[5]; at 33.0 µM
  growth inhibition: 54%
[5]; [17]
  growth inhibition: 87% (active)
[5]; at 50.0 µM
  growth inhibition: 20.7%
[5]; at 100.0 µM
  growth inhibition: 62%
[6]; at 1.2 µM
  growth inhibition: 4%
[6]; at 3.7 µM
  growth inhibition: 2%
[6]; [16]
  growth inhibition: -37%
[6]; at 11.0 µM
  growth inhibition: 1%
[6]; at 33.0 µM
  growth inhibition: 17%
[6]; [17]
  growth inhibition: -13%
[6]; at 50.0 µM
  growth inhibition: 11.2%
[6]; at 100.0 µM
  growth inhibition: 28%
[7]; [16]
  growth inhibition: -48%
[7]; [17]
  growth inhibition: 6%
[7]; at 50.0 µM
  growth inhibition: 43.7%
[8]; at 1.2 µM
  growth inhibition: -3%
[8]; at 3.7 µM
  growth inhibition: 1%
[8]; at 11.0 µM
  growth inhibition: 3%
[8]; at 33.0 µM
  growth inhibition: 11%
[8]; at 100.0 µM
  growth inhibition: 21%
[9]; [16]
  growth inhibition: -54%
[9]; [17]
  growth inhibition: -31%
[9]; at 50.0 µM
  growth inhibition: 19.5%
[10]; at 1.2 µM
  growth inhibition: -9%
[10]; at 3.7 µM
  growth inhibition: -1%
[10]; [16]
  growth inhibition: -63%
[10]; at 11.0 µM
  growth inhibition: -5%
[10]; at 33.0 µM
  growth inhibition: 5%
[10]; [17]
  growth inhibition: 3%
[10]; at 50.0 µM
  growth inhibition: 27.6%
[10]; at 100.0 µM
  growth inhibition: 19%
[11]; at 1.2 µM
  growth inhibition: 6%
[11]; at 3.7 µM
  growth inhibition: -1%
[11]; at 11.0 µM
  growth inhibition: 4%
[11]; at 33.0 µM
  growth inhibition: 9%
[11]; at 100.0 µM
  growth inhibition: 4%
[12]; at 1.2 µM
  growth inhibition: 0%
[12]; at 3.7 µM
  growth inhibition: 6%
[12]; at 11.0 µM
  growth inhibition: 10%
[12]; at 33.0 µM
  growth inhibition: 24%
[12]; at 100.0 µM
  growth inhibition: 42%
[13]; [16]
  growth inhibition: -86%
[13]; [17]
  growth inhibition: 42%
[13]; at 50.0 µM
  growth inhibition: 64.3%
[14]; at 1.2 µM
  growth inhibition: 3%
[14]; at 3.7 µM
  growth inhibition: 7%
[14]; at 11.0 µM
  growth inhibition: 15%
[14]; at 33.0 µM
  growth inhibition: 26%
[14]; at 100.0 µM
  growth inhibition: 31%

## COC(=O)c1ccc(NCC2=CC(=O)C=CC2=O)cc1O
[1]; at 1.2 µM
  growth inhibition: 13%
[1]; at 3.7 µM
  growth inhibition: 34%
[1]; at 11.0 µM
  growth inhibition: 80% (active)
[1]; at 33.0 µM
  growth inhibition: 97% (active)
[1]; at 100.0 µM
  growth inhibition: 92% (active)
[2]; at 1.2 µM
  growth inhibition: -14%
[2]; at 3.7 µM
  growth inhibition: 2%
[2]; at 11.0 µM
  growth inhibition: 68%
[2]; at 33.0 µM
  growth inhibition: 97% (active)
[2]; at 100.0 µM
  growth inhibition: 93% (active)
[3]; at 1.2 µM
  growth inhibition: 17%
[3]; at 3.7 µM
  growth inhibition: 63%
[3]; at 11.0 µM
  growth inhibition: 89% (active)
[3]; at 33.0 µM
  growth inhibition: 97% (active)
[3]; at 100.0 µM
  growth inhibition: 92% (active)
[4]; at 1.2 µM
  growth inhibition: 9%
[4]; at 3.7 µM
  growth inhibition: 30%
[4]; at 11.0 µM
  growth inhibition: 77% (active)
[4]; at 33.0 µM
  growth inhibition: 97% (active)
[4]; at 100.0 µM
  growth inhibition: 91% (active)
[5]; at 1.2 µM
  growth inhibition: 12%
[5]; at 3.7 µM
  growth inhibition: 32%
[5]; [16]
  growth inhibition: 12%
[5]; at 11.0 µM
  growth inhibition: 75% (active)
[5]; at 33.0 µM
  growth inhibition: 95% (active)
[5]; [17]
  growth inhibition: 96% (active)
[5]; at 50.0 µM
  growth inhibition: 91% (active)
[5]; at 100.0 µM
  growth inhibition: 93% (active)
[6]; at 1.2 µM
  growth inhibition: -2%
[6]; at 3.7 µM
  growth inhibition: 17%
[6]; [16]
  growth inhibition: 13%
[6]; at 11.0 µM
  growth inhibition: 70% (active)
[6]; at 33.0 µM
  growth inhibition: 97% (active)
[6]; [17]
  growth inhibition: 98% (active)
[6]; at 50.0 µM
  growth inhibition: 93.2% (active)
[6]; at 100.0 µM
  growth inhibition: 89% (active)
[7]; [16]
  growth inhibition: 50%
[7]; [17]
  growth inhibition: 98% (active)
[7]; at 50.0 µM
  growth inhibition: 93.5% (active)
[8]; at 1.2 µM
  growth inhibition: 8%
[8]; at 3.7 µM
  growth inhibition: 33%
[8]; at 11.0 µM
  growth inhibition: 78% (active)
[8]; at 33.0 µM
  growth inhibition: 96% (active)
[8]; at 100.0 µM
  growth inhibition: 93% (active)
[9]; [16]
  growth inhibition: 36%
[9]; [17]
  growth inhibition: 93% (active)
[9]; at 50.0 µM
  growth inhibition: 89.9% (active)
[10]; at 1.2 µM
  growth inhibition: -3%
[10]; at 3.7 µM
  growth inhibition: 10%
[10]; [16]
  growth inhibition: 66%
[10]; at 11.0 µM
  growth inhibition: 20%
[10]; at 33.0 µM
  growth inhibition: 95% (active)
[10]; [17]
  growth inhibition: 98% (active)
[10]; at 50.0 µM
  growth inhibition: 91.1% (active)
[10]; at 100.0 µM
  growth inhibition: 93% (active)
[15]; at 1.2 µM
  growth inhibition: 20%
[15]; at 3.7 µM
  growth inhibition: 56%
[15]; at 11.0 µM
  growth inhibition: 94% (active)
[15]; at 33.0 µM
  growth inhibition: 97% (active)
[15]; at 100.0 µM
  growth inhibition: 92% (active)
[11]; at 1.2 µM
  growth inhibition: 17%
[11]; at 3.7 µM
  growth inhibition: 51%
[11]; at 11.0 µM
  growth inhibition: 90% (active)
[11]; at 33.0 µM
  growth inhibition: 98% (active)
[11]; at 100.0 µM
  growth inhibition: 94% (active)
[12]; at 1.2 µM
  growth inhibition: 3%
[12]; at 3.7 µM
  growth inhibition: 30%
[12]; at 11.0 µM
  growth inhibition: 76% (active)
[12]; at 33.0 µM
  growth inhibition: 97% (active)
[12]; at 100.0 µM
  growth inhibition: 91% (active)
[13]; [16]
  growth inhibition: 0%
[13]; [17]
  growth inhibition: 93% (active)
[13]; at 50.0 µM
  growth inhibition: 92.2% (active)
[14]; at 1.2 µM
  growth inhibition: 18%
[14]; at 3.7 µM
  growth inhibition: 32%
[14]; at 11.0 µM
  growth inhibition: 85% (active)
[14]; at 33.0 µM
  growth inhibition: 97% (active)
[14]; at 100.0 µM
  growth inhibition: 95% (active)
